Among the test systems are NCI-H23 lung; NCI-H226 lung; NCI-H322M lung; HOP-62 NSCLC; NCI-H522 lung; A549/ATCC NSCLC; 786-0 renal; COLO 205 colon; DU-145 prostate; K-562 leukemia; MALME-3M melanoma; MDA-MB-231 breast; RXF 393 renal; SF-268 CNS; SF-295 CNS; SF-539 CNS; UACC-257 melanoma; M14 melanoma; HOP-92 NSCLC; NCI-H460 lung.
Common to all, as to experiment: NCI-60 one-dose screen, 48 h (100 = growth as untreated, 0 = no growth, -100 = all killed)
Holding throughout (conditions): 10 µM unless noted

This is part of a sample that, as a whole, favours compounds with a hit. Of some 83,000 tested, about 20% had one in any assay.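 Interpretation: 100, growth as untreated; towards 0, rising growth inhibition; 0, no net growth; 0 to -100, cell death. Compounds scoring below 10 were considered active.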 Unmarked numbers belong to inactive results. Activity calls are given as the source filed them.

With `C/C=C/c1cc2c(c(=O)o1)C(=O)[C@@H](O)[C@H](C)O2`, the growth in the assay with NCI-H23 lung was 77.9%; with NCI-H226 lung, 79.6%; with NCI-H322M lung it was 94.6%; in the assay with HOP-62 NSCLC it was 101%; with NCI-H522 lung, -69% (active); with A549/ATCC NSCLC, 97.2%. For the same molecule, the growth is 78.4% in the assay with 786-0 renal; 35.6% in the assay on COLO 205 colon; 27.6% with DU-145 prostate; -4.98% (active) with K-562 leukemia; 19.7% in the assay with MALME-3M melanoma; 90.1% in the assay on MDA-MB-231 breast. The growth is 52.7% in the assay on RXF 393 renal; 88.4% in the assay on SF-268 CNS; 96.1% with SF-295 CNS; 87.7% in the assay on SF-539 CNS; 86.7% with UACC-257 melanoma; -3.06% (active) with M14 melanoma.

Consider `O=C(Cc1nc2cc(Cl)c(Cl)cc2nc1CC(=O)c1cccnc1)c1cccnc1`, for which the growth was 88.1% in the assay on NCI-H23 lung; 77.2% with NCI-H226 lung; 78.4% in the assay on NCI-H322M lung; 86.3% in the assay with HOP-62 NSCLC; 78% with HOP-92 NSCLC; 58.8% with NCI-H522 lung. Moreover, the growth was 93.5% in the assay on A549/ATCC NSCLC; 58.7% with 786-0 renal; 89.8% in the assay on COLO 205 colon; 93.5% in the assay with DU-145 prostate; 49.6% in the assay on K-562 leukemia; 65.5% in the assay on MALME-3M melanoma. Moreover, the growth in the assay with RXF 393 renal was 87.9%; with SF-268 CNS it was 82.2%; in the assay with SF-295 CNS it was 94.1%; with SF-539 CNS it was 78.7%; in the assay with UACC-257 melanoma it was 95.7%; in the assay with M14 melanoma, 76.5%.

In the case of `CCCc1cc(=O)oc2c3c(c4c(c12)OC(C)(C)CC4)OC(C)[C@H](C)[C@@H]3O` (stereo not given in full), the growth with NCI-H23 lung is 81.4%; in the assay on NCI-H226 lung it was 81.1%; with NCI-H322M lung it was 106%; in the assay with NCI-H460 lung, 85.7%; in the assay with HOP-92 NSCLC, -1.36% (active); in the assay with NCI-H522 lung, 57.7%. The growth was 72% with A549/ATCC NSCLC; 86.4% in the assay with 786-0 renal; 96.1% in the assay with COLO 205 colon; 104% in the assay with DU-145 prostate; 71.2% in the assay on K-562 leukemia; 139% with MALME-3M melanoma. For the same molecule, the growth in the assay on MDA-MB-231 breast was 79.9%; in the assay on RXF 393 renal it was 77.5%; with SF-268 CNS, 94.4%; with SF-295 CNS, 44.5%; in the assay on SF-539 CNS, 108%; in the assay with UACC-257 melanoma, 104%. Moreover, in the assay on M14 melanoma, the growth was 102%.

Turning to `O=Nc1ccc2ccccc2c1O`, the growth in the assay on NCI-H23 lung was 56.6%; with NCI-H226 lung, 102%; in the assay on NCI-H322M lung it was 103%; in the assay on NCI-H460 lung, 97.5%; in the assay on HOP-92 NSCLC, 90.1%; in the assay with NCI-H522 lung it was 74.7%. For the same molecule, the growth in the assay on A549/ATCC NSCLC is 87.1%; in the assay with 786-0 renal, 98%; in the assay on COLO 205 colon, 75.1%; with DU-145 prostate it was 94.3%; in the assay with K-562 leukemia, 80.9%; in the assay on MALME-3M melanoma, 63.4%. Besides, the growth in the assay on MDA-MB-231 breast was 54.6%; in the assay on RXF 393 renal, 93.8%; in the assay on SF-268 CNS it was 91.6%; in the assay on SF-295 CNS, 83%; in the assay with SF-539 CNS, 108%; in the assay on UACC-257 melanoma it was 18.3%.

In the case of `CCc1oc2ccccc2c1C(=O)c1cc(Br)c(O)c(Br)c1`, the growth in the assay with NCI-H23 lung is 52.9%; in the assay with NCI-H226 lung, 84%; in the assay with NCI-H322M lung, 118%; in the assay with HOP-62 NSCLC, 81.8%; in the assay with HOP-92 NSCLC, 0.0238% (active); in the assay on NCI-H522 lung, 30.8%. The growth with A549/ATCC NSCLC was 66.5%; in the assay with 786-0 renal it was 68.2%; in the assay with MALME-3M melanoma, 94.8%; in the assay with MDA-MB-231 breast, 58.9%; in the assay with RXF 393 renal, 51.6%; with SF-268 CNS, 75.4%. Also, the growth with SF-295 CNS was 52.8%; in the assay with SF-539 CNS, 65.5%; in the assay on UACC-257 melanoma, 66.2%; in the assay with M14 melanoma it was 49.7%.

In the case of `OC(c1cc(C23CC4CC(CC(C4)C2)C3)nc2c(Cl)cc(Cl)cc12)C1CCCCN1` (stereo not given), the growth in the assay on NCI-H23 lung was -53.9% (active); with NCI-H226 lung, -69.4% (active); with NCI-H322M lung it was -19.3% (active); in the assay on NCI-H460 lung, -71.4% (active); in the assay with HOP-92 NSCLC, -80.7% (active); in the assay on NCI-H522 lung it was -81% (active). For the same molecule, the growth in the assay on A549/ATCC NSCLC is -74.6% (active); in the assay with 786-0 renal it was -55% (active); with COLO 205 colon, -87.2% (active); in the assay on DU-145 prostate, -93.6% (active); with K-562 leukemia it was -67% (active); in the assay on MALME-3M melanoma, -16.3% (active). In addition, the growth is -62.2% (active) with MDA-MB-231 breast; -91.4% (active) in the assay with RXF 393 renal; -86.9% (active) in the assay on SF-268 CNS; -76.9% (active) in the assay on SF-539 CNS; -69.1% (active) with UACC-257 melanoma; -85.6% (active) in the assay with M14 melanoma.

With `COc1ccc(C(OCC2OC(n3ccc(NC(=O)c4ccccc4)nc3=O)C(O)C2O)(c2ccccc2)c2ccccc2)cc1` (stereo not given), the growth in the assay with NCI-H23 lung is 54.8%; in the assay on NCI-H226 lung, 29.9%; in the assay on NCI-H322M lung it was 109%; with HOP-62 NSCLC, 85.3%; with NCI-H522 lung it was 67.9%; with A549/ATCC NSCLC it was 28.1%. Also, the growth was 52.5% with 786-0 renal; 39.5% with COLO 205 colon; 52.4% with DU-145 prostate; 32.7% in the assay with K-562 leukemia; 58.2% in the assay on MDA-MB-231 breast; 31% in the assay on RXF 393 renal. For the same molecule, the growth was 54.2% in the assay with SF-268 CNS; 41.7% in the assay on SF-295 CNS; 42.9% in the assay on SF-539 CNS; 64.3% in the assay with UACC-257 melanoma; 40.2% with M14 melanoma.

As for `Cc1cc(Br)c2nsnc2c1[N+](=O)[O-]`, the growth is -6.95% (active) in the assay with NCI-H23 lung; 44.4% in the assay with NCI-H226 lung; 88.2% in the assay on NCI-H322M lung; 2% (active) in the assay on NCI-H460 lung; 62.5% in the assay on HOP-92 NSCLC; -40% (active) in the assay with NCI-H522 lung. In addition, the growth is 54.4% in the assay with A549/ATCC NSCLC; 17.8% with 786-0 renal; 0.766% (active) in the assay with COLO 205 colon; 18.9% in the assay on DU-145 prostate; 22.7% in the assay with K-562 leukemia; 82.4% in the assay with MALME-3M melanoma. Also, the growth in the assay on MDA-MB-231 breast is 30%; with RXF 393 renal, 48.2%; in the assay on SF-268 CNS, 32.3%; in the assay with SF-295 CNS, 33.8%; with SF-539 CNS, 9.73% (active); in the assay on UACC-257 melanoma, 66.9%. The growth with M14 melanoma is 3.57% (active).

Take `O=C1C(=O)c2cc([N+](=O)[O-])ccc2-c2ccccc21`: the growth was -71.8% (active) with NCI-H23 lung; -98.7% (active) in the assay on NCI-H226 lung; 96.9% in the assay with NCI-H322M lung; -93.3% (active) in the assay on HOP-62 NSCLC; -52.2% (active) with A549/ATCC NSCLC; -96.7% (active) with 786-0 renal. Further, the growth in the assay with COLO 205 colon was -56.9% (active); with DU-145 prostate, -99.2% (active); with K-562 leukemia it was -9.39% (active); in the assay on MALME-3M melanoma, -82.7% (active); with MDA-MB-231 breast it was -50.6% (active); in the assay on RXF 393 renal it was -97.2% (active). Moreover, the growth is -84.4% (active) in the assay with SF-268 CNS; -82.2% (active) in the assay on SF-295 CNS; -93% (active) in the assay on SF-539 CNS; -94.5% (active) with UACC-257 melanoma; -90.2% (active) in the assay on M14 melanoma.

Source of the values: PubChem BioAssay (NCI).
